# System: T1, CDC2L1
# T1 construct: gene CDK11B
# Conditions: concentration: 1 μM, replicates: in singlicate; n = 1
# 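Further: KINOMEscan kinase panel screen.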
row,Structure (SMILES),%Inh [%]
1,COc1cccc(C2=C(Nc3cccc(O)c3)C(=O)NC2=O)c1 [SB-390771],0
2,COc1cccc(CC(=O)N2CCc3cc(-c4cn(C)c5ncnc(N)c45)ccc32)c1 [GSK2608899],1
3,O=C(Nc1n[nH]c2nc(-c3ccccc3O)ccc12)C1CC1 [SB-711880],0
4,N#CC1(c2cccc(C(=O)Nc3cccc(Oc4ccc5nc(NC(=O)C6CC6)sc5n4)c3)c2)CC1,0
5,COc1cc(Nc2nccc(N3CCC(NC(=O)Nc4ccc5c(c4)OCO5)C3)n2)cc(OC)c1OC (centres unmarked) [GSK1379766],0
6,Cc1ccc(-c2ccc3occ(-c4ccc(S(C)=O)cc4)c3c2)nn1 (centres unmarked),0
7,CN(c1ccc(F)c(NC(=O)c2cccc(OC(C)(C)C#N)c2Cl)c1)c1ccc2nc(NC(=O)C3CC3)sc2n1,0
8,CN(c1ccc2c(c1)nc(NCc1ccccc1)n2C)c1ccnc(Nc2ccc(CS(C)(=O)=O)cc2)n1.Cl [GW811603],94.2
9,Nc1ncc(-c2ccc3nccc(-c4ccncc4)c3c2)cc1S(=O)(=O)N1CCCCC1 [GSK1693850],0
10,Nc1ncc(-c2cn[nH]c2)c2scc(-c3ccc4c(c3)CCN4C(=O)Cc3ccccc3)c12 [GSK2593067],0
11,CN(C)c1ncnc2nc[nH]c12 [SKF-31736],0
12,Cl.Cl.NC(CNC(=O)c1cc(Br)c(-c2ccnc3[nH]ccc23)s1)c1ccccc1 (centres unmarked) [GSK1322949],0
13,CNc1nccc(-c2ccc3c(N)n[nH]c3c2)n1 [GSK2206003],10
14,COc1cc(Nc2ccnc3cc(-c4ccncc4)ccc23)cc(OC)c1OC.Cl [GW494610],0
15,COc1cccc(-c2nc(-c3ccccc3)[nH]c2-c2ccncc2)c1 [SB-610250],0
16,O=C1NC(=O)C(c2ccccc2Cl)=C1Nc1cccc(Cl)c1 [SB-342409],0
17,O=C(O)C(F)(F)F.O=c1[nH]ccc2nc(N[C@@H]3CCNC3)nc(Nc3cc(Cl)cc(Cl)c3)c12 [GSK2188764],1
